S1P2 antag = antagonists of human S1P2 receptor | inhibition, % at 5 µM | AID 736 | O95136 | cell-based S1P2 antagonist assay, inhibition at 5 uM | 97,000 compounds, 0.21% hits; in the data active means inhibition above about 45%;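 further: CRE beta-lactamase reporter cells expressing human S1P2 stimulated with S1P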
Target sequence (O95136 whole entry, looked up): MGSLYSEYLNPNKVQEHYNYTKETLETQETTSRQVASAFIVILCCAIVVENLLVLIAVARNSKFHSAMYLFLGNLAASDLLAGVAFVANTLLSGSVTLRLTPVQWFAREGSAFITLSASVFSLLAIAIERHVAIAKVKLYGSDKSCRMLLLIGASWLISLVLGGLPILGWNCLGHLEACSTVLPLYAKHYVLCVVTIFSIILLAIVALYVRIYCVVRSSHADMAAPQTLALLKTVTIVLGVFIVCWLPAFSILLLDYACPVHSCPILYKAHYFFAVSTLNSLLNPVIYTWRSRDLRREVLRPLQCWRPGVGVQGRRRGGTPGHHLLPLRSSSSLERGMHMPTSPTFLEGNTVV
GALR2 ag = activates the human galanin receptor 2; O43603; GALR2-expressing cells, agonist activation read-out; activation, % (no concentration beside the values); 140,000 compounds, 0.48% hits; in the data active means activation above about 5%, passing the limit was not always enough
Target sequence (O43603 whole entry, looked up): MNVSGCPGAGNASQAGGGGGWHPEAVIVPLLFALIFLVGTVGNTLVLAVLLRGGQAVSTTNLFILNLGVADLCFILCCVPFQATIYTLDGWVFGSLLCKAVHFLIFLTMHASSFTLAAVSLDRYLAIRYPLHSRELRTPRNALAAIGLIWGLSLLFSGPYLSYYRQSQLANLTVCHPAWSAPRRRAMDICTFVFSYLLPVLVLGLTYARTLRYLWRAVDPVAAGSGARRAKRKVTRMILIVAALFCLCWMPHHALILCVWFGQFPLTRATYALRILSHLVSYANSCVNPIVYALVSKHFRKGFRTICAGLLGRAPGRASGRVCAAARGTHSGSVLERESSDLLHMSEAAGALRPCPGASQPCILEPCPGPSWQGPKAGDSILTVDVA
S1P2 ag = S1P2 (human) receptor agonism | AID 729 | activation, % at 4.5 µM | S1P2-expressing cell line, agonist reporter read-out | 97,000 compounds, 0.46% hits; in the data active means activation above about 16%
Candida biofilm = kills Candida albicans biofilms. 85,000 compounds, 0.14% hits. inhibition, % at 6 µM. C. albicans biofilm + clotrimazole, Alamar Blue;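 active means inhibition above 20%; inactive means inhibition below 20%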;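 further: preformed 24 hr biofilms exposed to compound for 48 hr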
GALR2 blocker = GALR2 (human) receptor antagonism; GALR2-expressing cells, antagonist mode; 140,000 compounds, 0.39% hits; O43603; inhibition, % at 4 µM; in the data active means inhibition above about 27%;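 further: cells stimulated with galanin 1-16 at roughly its EC80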
Phagocyt inh = blocks phagocytosis by macrophages; 110,000 compounds, 0.07% hits; J774A.1 macrophage IgG-bead phagocytosis, imaging; inhibition, % at 5 µM;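 active means inhibition above the mean of the plate negative controls plus 5 SD, cut at about 13% in these data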;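 further: phagocytic index as fraction of beads internalized from green versus red external bead signal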
GALR2 ag confirm = confirmation of human galanin receptor 2 (GALR2) agonists | shares compounds with GALR2 ag | activation, % at 5.6 µM | AID 864 | 460 compounds, 10% hits | GALR2-expressing cells, agonist activation; in the data active means activation above about 8.4%
BLA activ ctr = counter-screen for GALR2 agonists: beta-lactamase reporter activators | shares compounds with GALR2 ag | CHO NFAT-bla reporter, beta-lactamase FRET activation | activation, % at 5.6 µM | 460 compounds, 10% hits | AID 865;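 active means activation above the screen-wide mean activation plus 3 SD, cut at about 8% in these data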
Each line names hits and unclear results; the compound was inactive in the other large screens (follow-up assays come after a bar, where shown). A selection: hits, their analogues and other compounds. The true share with any hit is near 1.3%.

N#CCSc1nc(-c2ccccc2)c2cc(Cl)ccc2n1	none (no result: S1P2 antag, S1P2 ag, Candida biofilm)
COc1ccc(N(CC(=O)NCc2cccs2)S(=O)(=O)c2c(C)nn(C)c2C)cc1	GALR2 ag 17 | GALR2 ag confirm inactive | BLA activ ctr inactive
CC1=Nn2c(nnc2-c2ccc(F)cc2)SC1	none
O=C(Nc1ccncc1)c1ccc2c(c1)C(=O)N(C1CCCCC1)C2=O	GALR2 ag 36 | GALR2 ag confirm inactive | BLA activ ctr inactive
COc1cccc(NC(=O)c2cn(C)c(=O)c3cc(OC)c(OC)cc23)c1	S1P2 ag 28 (no result: Phagocyt inh)
CCOc1ccc(N=c2oc3cc(O)ccc3cc2C(=O)NCC2CCCO2)cc1 (stereo not drawn)	none
N#C/C(=C\c1c(N2CCCCC2)nc2ccccn2c1=O)C(=O)NC1CCS(=O)(=O)C1 (stereo not drawn)	GALR2 ag 13 (no result: S1P2 antag, S1P2 ag, Candida biofilm, Phagocyt inh) | GALR2 ag confirm inactive | BLA activ ctr inactive
Nc1c(C(=O)NCC2CCCO2)sc(=S)n1-c1ccccc1 (stereo not drawn)	none | GALR2 ag confirm inactive | BLA activ ctr inactive
CCOC(=O)N1CCN(c2ccc(C(=O)CC)cc2F)CC1	none
CC1CCc2cc(F)cc3c(O)c(C(=O)NCc4ccco4)c(=O)n1c23 (stereo not drawn)	GALR2 ag 9.5 (no result: Phagocyt inh) | GALR2 ag confirm inactive | BLA activ ctr inactive
Cc1ccc(S(=O)(=O)NC2CCCc3ccccc32)cc1C (stereo not drawn)	none
Cc1cc(=O)oc2cc(OCc3ccc(S(=O)(=O)N4CCOCC4)cc3)ccc12	none
CCN1CCN(c2cc(C)c3cc(NC(=O)c4cccnc4Cl)ccc3n2)CC1	none
CCNc1nc(NCC)n2c(SCc3ccc(F)cc3)nnc2n1	none
Cc1cccn2c(=O)c(/C=C(\C#N)C(=O)NC3CCS(=O)(=O)C3)c(N3CCC(C)CC3)nc12 (stereo not drawn)	none (no result: S1P2 antag, S1P2 ag, Candida biofilm)
O=C(Nc1ccc(Br)cc1)c1ccc(Br)c(S(=O)(=O)Nc2cccnc2)c1	none (no result: S1P2 antag, S1P2 ag, Candida biofilm)
Cc1cc(SCC(=O)c2cccs2)n2nc(C)c(-c3ccccc3)c2n1	none (no result: S1P2 antag, S1P2 ag, Candida biofilm)
CCOC(=O)N1CCN(C(=O)c2ccccc2NC(=O)c2ccc(F)cc2)CC1	none (no result: S1P2 antag, S1P2 ag, Candida biofilm)
COc1ccccc1NC(=S)Nc1ccccn1	GALR2 ag 44 (no result: S1P2 antag, S1P2 ag, Candida biofilm) | GALR2 ag confirm inactive | BLA activ ctr inactive
COC(=O)C1=CNC=C(C(=O)OC)C1c1ccccc1Cl	none (no result: Candida biofilm) | GALR2 ag confirm inactive | BLA activ ctr inactive
CCOC(=O)N1CCN(C(=O)C2CCN(S(=O)(=O)c3c(C)cc(C)cc3C)CC2)CC1	GALR2 ag 18 | GALR2 ag confirm inactive | BLA activ ctr inactive
O=C(Nc1ccccc1)OC1CCS(=O)(=O)C1 (stereo not drawn)	none (no result: S1P2 antag, S1P2 ag, Candida biofilm)
Cc1cc(C)c(C)c(Cn2c(CO)nc3ccccc32)c1C	none (no result: Phagocyt inh)
COCc1nnc(NC(=O)C(C)C)s1	GALR2 ag 136 | GALR2 ag confirm inactive | BLA activ ctr inactive
Cc1cccc2c1-c1sc(C(=O)Nc3nccs3)cc1CO2	GALR2 ag 89, S1P2 ag 24 | GALR2 ag confirm 11 | BLA activ ctr 24
CC(C)Sc1nc(C(F)(F)F)cc(=O)n1-c1ccccc1	none (no result: Candida biofilm, Phagocyt inh)
Cc1ccccc1NC(=O)C1C2CCC(O2)C1C(=O)O (stereo not drawn)	none (no result: Phagocyt inh)
N#Cc1c(-c2ccccc2)cc(-c2ccco2)c(C#N)c1N	none | GALR2 ag confirm inactive | BLA activ ctr 11
Cc1cc(C)c(NC(=O)CCCC(=O)O)c(Cl)c1	GALR2 ag 13 (no result: Phagocyt inh) | GALR2 ag confirm inactive | BLA activ ctr inactive
CC(C)(C)c1cc(CCC(=O)NNC(=S)NC(=O)c2ccccc2)cc(C(C)(C)C)c1O	GALR2 ag 35 (no result: S1P2 antag, S1P2 ag, Candida biofilm) | GALR2 ag confirm 37 | BLA activ ctr 29
Cc1cc(NC(=O)CCC(=O)N(CC(=O)NC2CCCC2)Cc2ccco2)no1	none (no result: Phagocyt inh)
CCOc1cccc(-c2nn(-c3ccccc3)cc2/C=C(/C#N)C(=O)NCCCn2ccnc2)c1	GALR2 ag 46 (no result: S1P2 antag, S1P2 ag, Candida biofilm) | GALR2 ag confirm 35 | BLA activ ctr 82
COc1cc2nc(/C=C/c3cc(OC)c(OC)c(OC)c3)sc2cc1SC	GALR2 ag 14 (no result: S1P2 antag, S1P2 ag, Candida biofilm) | GALR2 ag confirm inactive | BLA activ ctr 9.0
CCOC(=O)N1CCN(S(=O)(=O)c2c(C)cc(C)cc2C)CC1	none
COC(=O)c1cnc2c(c1C(=O)OC)c(=O)n(C)c(=O)n2C	none (no result: S1P2 antag, S1P2 ag, Candida biofilm)
COc1cc2c(cc1NC(=O)COC(=O)Cn1cnc3ccccc31)oc1ccccc12	none
Cc1cccc2cc3c(NC(=O)c4ccccn4)nn(C)c3nc12	none | GALR2 ag confirm inactive | BLA activ ctr inactive
Cc1cc(Nc2ccc(Cl)cc2)nc(NCc2ccccc2)n1	none (no result: S1P2 antag, S1P2 ag, Candida biofilm)
CC(=O)Nc1ccc(NC(=O)CSC2=NCCS2)cc1	none
O=C(CCc1ccc(S(=O)(=O)NCc2ccccc2)cc1)NCc1ccco1	none (no result: S1P2 antag, S1P2 ag, Candida biofilm)
CCOc1ccccc1N=c1oc2cc(O)ccc2cc1C(=O)NCC1CCCO1 (stereo not drawn)	GALR2 ag 66, S1P2 ag 18 | GALR2 ag confirm inactive | BLA activ ctr inactive
CCCC(=O)c1ccc(N2CCN(C(=O)OCC)CC2)c(F)c1	GALR2 ag 30 | GALR2 ag confirm inactive | BLA activ ctr inactive
C#CCNc1cc(C)nc2ncnn12	GALR2 ag 13 | GALR2 ag confirm inactive | BLA activ ctr inactive
CCOc1ccc(C(=O)/C=C/c2cn(CN3CCN(C)CC3)c3ccccc23)cc1	GALR2 ag 12 (no result: Phagocyt inh) | GALR2 ag confirm inactive | BLA activ ctr inactive
O=C(CSc1ccc2nnc(-c3cccc(F)c3)n2n1)N1CCCc2ccccc21	GALR2 ag 9.1 (no result: S1P2 antag, S1P2 ag, Candida biofilm) | GALR2 ag confirm 9.7 | BLA activ ctr inactive
COc1ccc(S(=O)(=O)N2CCN(c3ccc4nnc(-c5ccc(F)cc5)n4n3)CC2)cc1	S1P2 antag 48
COc1cc2c(cc1OC)C(c1ccc(-c3cc(Cl)ccc3Cl)o1)=NCC2	S1P2 ag 39
CCCN(CC1CC1)c1nc(N)c(C#N)c(CC#N)c1C#N	S1P2 ag 16 (no result: Candida biofilm)
CCOC(=O)/C=C/C(=O)Nc1ccccc1-c1ccccc1NC(=O)/C=C/C(=O)OCC	none (no result: S1P2 antag, S1P2 ag, Candida biofilm)
COCCCNC(=O)c1cc2c(=O)n3cccc(C)c3nc2n(C(C)C)c1=N	none
COc1ccccc1C1CN(c2ccc(F)cc2F)N=C1c1cccs1 (stereo not drawn)	GALR2 ag 37.1, S1P2 ag 17.5
CNC(=O)c1nnc(Cc2ccc(F)cc2)o1	none (no result: S1P2 antag, GALR2 ag, S1P2 ag, GALR2 blocker)
O=C(CN(Cc1ccco1)S(=O)(=O)c1ccccc1)N/N=C/c1cccc(O)c1	none (no result: Candida biofilm)
CN1CCN(C(=S)NC(=O)/C=C/c2cccc3ccccc23)CC1	GALR2 ag 22 (no result: Candida biofilm) | GALR2 ag confirm inactive | BLA activ ctr inactive
O=C1CC(SC(=Nc2ccccc2)Nc2ccccc2)C(=O)N1c1cccc(Cl)c1 (stereo not drawn)	none (no result: Candida biofilm, Phagocyt inh)
Cc1ccc(S(=O)(=O)N/N=C/c2cc(Br)c(C)o2)cc1	S1P2 ag 27 (no result: Candida biofilm)
COc1ccc(N=c2oc3cc(O)ccc3cc2C(=O)NCC2CCCO2)c(OC)c1 (stereo not drawn)	GALR2 ag 68.1, S1P2 ag 36.9
CCN1CCN(C(=O)c2oc(=O)c3ccccc3c2-c2ccc(C)cc2)CC1	none (no result: S1P2 antag, S1P2 ag)
CC(=O)Nc1ccc2[nH]c(C)c(CC=C(Cl)Cl)c(=O)c2c1	GALR2 ag 14 | GALR2 ag confirm inactive | BLA activ ctr inactive

Screening results deposited in PubChem BioAssay by several laboratories.
